# Source: PubChem BioAssay (National Center for Advancing Translational Sciences (NCATS))
# HCMV inh – human cytomegalovirus inhibition. activity change, negative = inhibition, % at 57.5 µM. HFF cells, HCMV-luciferase reporter, 72 h; stronger effect = lower value. 4.5% of 410,000 active; in the data active means activity change below about -60%; inconclusive means no clear call, values can overlap the other calls; inactive means above about -39%
#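 Two compound doses tested in HFFs infected with HCMV-luciferase, MOI 1 PFU/cell, 72 h at 37C. Lysate luminescence read with OneGlo; data normalized against buffer-only and 10uM Salinomycin inhibitor controls.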
# FMDV antiviral – antivirals against foot and mouth disease virus; FMDV antiviral cell-based qHTS; Potency, µM (highest dose often 57.9 µM), without a hit: at the top dose activity change, negative = inhibition, most hits filed as inhibitors; 1.2% of 410,000 active; AID 1159524; calls by dose curve; tested in HEK293T cells; further: read-out not given here; potency means the concentration at half of the fitted maximal effect; nearly all actives have a fitted effect of over 45% in size
# Vaccinia mCherry – inhibitors of vaccinia virus infection (mCherry reporter signal); Vaccinia virus mCherry reporter infection, fluorescence; Potency, µM (highest dose often 36.5 µM), for the others: at the top dose activity change, negative = inhibition, usual class: inhibitors; 0.63% of 310,000 active; AID 720579; calls by dose curve; tested in A549 cells; further: potency means the concentration at half of the fitted maximal effect; nearly all actives have a fitted effect of over 35% in size
# HCV inhibitor – blocks hepatitis C virus. Huh7.5.1 HCVcc-Cre infection, luciferase reporter, 44 h. Potency, µM (series often up to 41.8 µM), for the others: at the top dose activity change, negative = inhibition, usual class: inhibitors. 3.4% of 340,000 active; active means well fitted inhibition curve with a large enough effect; inconclusive means small, poorly fitted or top-dose-only effect, or another doubt; inactive means no such curve, though single readings can be large or run the other way; further: potency means the concentration at half of the fitted maximal effect
#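 Reporter virus HCVcc-Cre (~0.5 moi) infects cells exposed to compound; seeding density 1,000 cells/well with 4 h settling beforehand. Luminescence, 15 sec read, taken 44 h post-infection following a 15 min RT substrate incubation.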
# Vaccinia Venus – vaccinia inhibition (Venus reporter) | Vaccinia virus Venus reporter expression, fluorescence | Potency, µM (top dose mostly 36.5 µM), for the others: at the highest dose activity change, negative = inhibition, usual class: inhibitors | 0.46% of 330,000 active | AID 720580; calls by dose curve; tested in A549 cells; further: potency means the concentration at half of the fitted maximal effect; nearly all actives have a fitted effect of over 30% in size
# * hit, by the source's call; i = inactive; ? = inconclusive; nt = no result shown; [ ] = remark or other dose. An excerpt weighted towards active compounds, which were near 7.3% of everything screened. On the % scale 0 is the no-effect control and ±100 the full control effect.
SMILES,HCMV inh,FMDV antiviral,Vaccinia mCherry,HCV inhibitor,Vaccinia Venus
COc1ccc(CN(C)S(=O)(=O)c2ccc3c(c2)OCCO3)cc1,23,8%,i,-8%,-4%
COc1ccc(-c2nc(SCC(=O)Nc3ccc4c(c3)OCO4)c(-c3ccc(OC)cc3)[nH]2)cc1,-90*,-7%,?,nt,?
COCCn1c(-c2ccco2)csc1=Nc1cccnc1,59,-21%,nt,-19%,nt
O=C(c1ccncc1)N1CCC[C@@]2(CCN(c3ccncc3)C2)C1,nt,5%,nt,nt,nt
COc1ccc(CN2CCC(CNS(=O)(=O)c3cccc(C(F)(F)F)c3)CC2)cc1,-37,-19%,-19%,11µM*,-8%
CCCCNc1c(-c2cccc(-c3ccc(OC)cc3)c2)nc2cc(C)ccn12,-102*,25µM*,?,11µM*,?
O=[N+]([O-])c1ccc(-c2nc(Nc3ccc(O)cc3)c3ccccc3n2)cc1,15,0%,nt,?,nt
COc1cccc(CNC(=O)c2cccc(-n3c(C)nc4cccnc43)c2)c1OC,0,-26%,-18%,nt,-9%
CC(C)N1CCc2c(sc(NC(=O)c3ccc(S(=O)(=O)N4CCc5ccccc54)cc3)c2C(N)=O)C1,nt,?,-20%,11µM*,-23%
Cc1c(C(=O)NCc2ccc(C(F)(F)F)cc2)sc(=O)n1Cc1ccc(S(=O)(=O)N(C)C)cc1,-73*,?,-7%,nt,-22%
OCCNCc1cc(Br)ccc1OCc1ccc(Cl)cc1Cl,-17,0%,nt,11µM*,?
COC(=O)C1=C(C(=O)OC)C2CCCC1C1N=NN(c3ccccc3)C21 (configuration not stated),18,nt,nt,nt,nt
COC(=O)c1ccc(N2CCC(c3cc(-c4ccc(OC)cc4)n[nH]3)CC2)c([N+](=O)[O-])c1,-33,?,nt,11µM*,nt
CCOC(=O)N1CCN(C(=O)c2ccc3nc(N4CCC(C)CC4)sc3c2)CC1,-18,-22%,nt,-20%,?
COc1ccc(-c2noc(N(C)CC(=O)Nc3cccc(C(F)(F)F)c3)n2)cc1,36,27%,nt,11µM*,?
COc1ccc(-c2cn(Cc3ccc(C(=O)c4ccccc4)cc3)nn2)cc1,-82*,10%,?,-12%[8.37 µM],?
CC1CC(C)CN(CCCNC(=O)c2ccc(CS(=O)(=O)Cc3ccccc3F)o2)C1 (configuration not stated),-73*,6%,nt,-1%,-11%
Cc1cc(C)c2nc(N3C(=O)C(O)=C(C(=O)c4ccco4)C3c3ccco3)sc2c1 (configuration not stated),17,1%,-13%,3%,5%
COc1ccc(OCCN2CCN(C(=O)c3ccc(OC)cc3)CC2)cc1,-90*,?,-9%,10µM*,-11%
COC(=O)c1sc(N)c(C(=O)OC)c1Cn1ncc(Cl)c(Cl)c1=O,46,?,?,11µM*,-9%
Cc1cccc(Nc2nc(N)nc(CCl)n2)c1,-104*,15%,?,3.2µM*,?
COc1ccc(CCNC(=O)CCCn2c(=O)c3cccn3c3ccc(F)cc32)cc1OC,-13,-10%,-6%,nt,-8%
COc1ccc(C2CC(c3cccs3)=NN2C(=O)c2ccc(Br)o2)cc1 (configuration not stated),?,-5%,?,10µM*,-23%
CCc1c(C(=O)N/N=C/c2ccc(C)o2)csc1C,-22,15%,nt,8%,nt
C=CCN(CC=C)C(=O)c1ccc2nc(Cc3ccc(OC)c(OC)c3)oc2c1,-62*,-20%,i,11µM*,-13%
SMILES,HCMV inh,FMDV antiviral,Vaccinia mCherry,HCV inhibitor,Vaccinia Venus
COC(=O)c1[nH]c2cc(C)ccc2c1NC(=O)CN1CCc2cc(OC)c(OC)cc2C1,nt,22µM*,nt,?,-28%
Cc1cccc(N2CCN(CCCNC(=O)c3ccc(NC(=O)C4=CSCCO4)cc3)CC2C)c1 (configuration not stated),-31,?,i,11µM*,-24%
O=C(COc1ccccc1Cl)Nc1nc(-c2ccc(F)cc2)ns1,-30,-13%,-3%,nt,-10%
COc1ccc(-c2noc(CNC(=O)c3ccoc3C)n2)cc1OC,11,-11%,-2%,-13%,-9%
COCCN1CCN(C(=O)c2cnn(-c3ncc4c(n3)-c3ccc(OC)cc3CC4)c2C2CC2)CC1,nt,-22%,-21%,nt,-12%
Cc1ccc(N(Cc2ccccc2)C(=O)CSC(C)C(=O)Nc2cc(C)on2)cc1 (configuration not stated),-64*,29%,-19%,nt,2%
CCOc1ccc(NC(=S)N(CCc2c(C)[nH]c3ccc(C)cc23)Cc2ccco2)cc1,?,-20%,i,11µM*,-14%
O=C(N/N=C/c1sc(=O)n(-c2ccccc2)c1Cl)c1ccncc1,-86*,-1%,-16%,?,2%
O=C(c1cc(-c2ccccc2Cl)nc2ccc(Br)cc12)N1CCN(c2ccccn2)CC1,-90*,?,-16%,-4%,-13%
O=C(Nc1ccccc1)N1CCC2(CC1)CCN(C(=O)c1ccncc1)CC2,nt,-2%,nt,nt,nt
Cc1c(Cl)cccc1NC(=S)NCCc1ccc(S(N)(=O)=O)cc1,-80*,-5%,i,9%,-19%
COc1ccc(-c2cc(-c3cccs3)c(C#N)c(SCC(=O)NCc3ccccc3OC)n2)cc1,-61*,-15%,-5%,?,8%
Cc1ccc(S(=O)(=O)c2nc(-c3ccccc3)oc2SCC(=O)NCC2CCCO2)cc1 (configuration not stated),?,3%,-10%,10µM*,-11%
COc1ccc(S(=O)(=O)N(CC(=O)NCc2ccco2)c2ccccc2OC)cc1,-65*,0%,i,-19%,12%
COc1ccc(-c2csc(N(CCCN(C)C)C(=O)c3ccc(C(C)(C)C)cc3)n2)cc1,-25,-20%,?,-19%,-19%
CCOc1ccc(CNC(=O)c2cc3ccccn3n2)cc1,87,64%,9%,nt,13%
COc1cc(-c2noc(C3CC(=O)N(c4cc(C)ccc4C)C3)n2)cc(OC)c1OC (configuration not stated),-5,0%,0%,nt,3%
CCOc1ccc(S(=O)(=O)N(C(C)=O)c2ccc3oc(C)c(C(=O)OC)c3c2)cc1,-62*,?,?,nt,?
O=c1[nH]c(=O)n(Cc2ccccc2)c(O)c1C=NCCCn1ccnc1,-27,5%,nt,9%,-7%
COc1ccccc1C(=O)Nc1cccc(OCc2cc(=O)n3ccccc3n2)c1,-36,4%,-1%,nt,-8%
Cc1ccc(NC(=O)C23CCC(C)(C(=O)[C@H]2Br)C3(C)C)cc1 (some centres not stated),-62*,-21%,nt,6%,nt
COc1ccc(C(=O)Nc2nc(-c3ccccc3)c(C(C)=O)s2)c(OC)c1,13,29%,-8%,13µM*,1%
